From PubChem
Hits are enriched below; roughly 5.4% of the tested compounds scored in any of these assays.
JMJD2C inh: blocks human GASC-1 demethylase activity. inhibition, % at 2.35 µM. AID 2099. 330,000 compounds, 0.069% hits. Q9H3R0. GST-JMJD2C(1-420) H3K9me3 demethylation, DELFIA europium;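 active = more than half of a compound's replicate wells show inhibition beyond 50%, single wells judged on their own value; inconclusive = some, but no more than half, of replicates pass 50% inhibition; inactive = no replicate passes 50% inhibition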;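 also: signal counts dimethyl H3K9 product captured on neutravidin plate; 0% = median of DMSO wells and 100% = 0.3 times that DMSO median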
Target sequence (Q9H3R0 1-420 limits assumed): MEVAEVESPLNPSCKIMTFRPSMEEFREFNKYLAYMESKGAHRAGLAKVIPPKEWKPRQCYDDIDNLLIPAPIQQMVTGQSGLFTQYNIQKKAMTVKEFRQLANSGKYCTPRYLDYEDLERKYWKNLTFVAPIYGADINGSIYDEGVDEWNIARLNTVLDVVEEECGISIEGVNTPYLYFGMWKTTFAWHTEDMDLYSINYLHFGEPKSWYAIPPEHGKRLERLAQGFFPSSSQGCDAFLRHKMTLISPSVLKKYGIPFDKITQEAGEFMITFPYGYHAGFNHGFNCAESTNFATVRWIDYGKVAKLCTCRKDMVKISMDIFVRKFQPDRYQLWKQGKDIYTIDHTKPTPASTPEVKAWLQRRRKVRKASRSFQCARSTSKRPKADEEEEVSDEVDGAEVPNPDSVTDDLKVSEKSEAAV
PfM18AAP inh-1: blocks P. falciparum M18 aspartyl aminopeptidase; recombinant PfM18AAP, H-Glu-NHMec fluorogenic cleavage; inhibition, % at 7.35 µM; 290,000 compounds, 1.2% hits; AID 1822;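 active = inhibition above the campaign mean inhibition over all tested compounds plus 3 SD, cut at about 28% in these data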;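 also: 0% = plate median of test compound wells and 100% = 2 mM ZnCl2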
SMARCA2 act: activators of SMARCA2 function; MG213 cells, MMTV-luciferase reporter, dexamethasone, overnight; activation, % at 9.1 µM; 370,000 compounds, 1% hits; in the data active = activation above about 7.8%;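 also: 0% = vehicle wells and 100% = reference activator wells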
Exocytosis inh: blocks lytic granule exocytosis; TALL-104 LAMP-1 surface exposure, flow cytometry; cells stimulated with thapsigargin and PMA; inhibition, % at 10 µM; 360,000 compounds, 0.66% hits; AID 651702;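 active = inhibition above about 55%, limit read from the data; inconclusive = no clear call, values can overlap the other calls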
beta cell repl: inducers of beta-cell replication in MIN6 cells. MIN6 cells proliferation, ATPlite luminescence, 48 h; cells starved in 0.2% serum; 100% = growth in 10% serum. proliferation, % at 10 µM. 330,000 compounds, 0.29% hits. AID 2380;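 active = compounds whose signal lies at least 3.5 SD above the mean of all wells on their plate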;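 also: 0% = DMSO-treated cells in low-serum medium and 100% = 10% serum control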
ALR inh: inhibitors of human sulfhydryl oxidase ALR; purified ALR, DTT oxidation, H2O2 HRP-luminol luminescence; 290,000 compounds, 3.8% hits; inhibition, % (no concentration beside the values);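 active = mean replicate inhibition above about 79%, with every replicate also reaching it, limit read from the data; inconclusive = only one of the two criteria met; inactive = mean below limit and not every replicate reaching it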
Target sequence (P55789 whole entry, looked up): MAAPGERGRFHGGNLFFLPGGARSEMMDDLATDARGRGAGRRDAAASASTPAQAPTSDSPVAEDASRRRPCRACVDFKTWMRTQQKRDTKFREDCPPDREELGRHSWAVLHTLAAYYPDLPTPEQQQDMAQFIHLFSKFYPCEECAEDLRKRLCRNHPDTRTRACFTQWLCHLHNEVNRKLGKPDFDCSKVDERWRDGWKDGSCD
PfM18AAP inh-2: confirmation of Plasmodium falciparum M18 aspartyl aminopeptidase inhibitors; recombinant PfM18AAP, H-Glu-NHMec fluorogenic cleavage; AID 2170; inhibition, % at 7.35 µM; 2,400 compounds, 28% hits; shares compounds with PfM18AAP inh-1;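 active = mean inhibition over replicate wells above the hit cutoff set for the earlier primary screen, cut at about 29% in these data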;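 also: 0% = median of test compound wells and 100% = 2 mM ZnCl2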
CTSL1 confirm: Cathepsin L (human) inhibition, confirmation. shares compounds with PfM18AAP inh-1. purified cathepsin L1, Z-Leu-Arg-MCA fluorescence. inhibition, % at 5.96 µM. 2,400 tested, under 10 active. AID 2178;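 active = average inhibition across replicates above the hit cutoff set in the earlier primary screen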;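 also: 0% = median of test compound wells and 100% = Z-Phe-Ala-diazomethylketone 1 µM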
Numbers without * were called inactive; ? = inconclusive; . = not tested or not shown.

SMILES | JMJD2C inh | PfM18AAP inh-1 | SMARCA2 act | Exocytosis inh | beta cell repl | ALR inh | PfM18AAP inh-2 | CTSL1 confirm
O=c1oc2c(-c3ccc([N+](=O)[O-])cc3)cc(O)cc2s1 | -6 | 33* | -3 | 2 | -5 | -6 | -11 | -2
Cc1cc(NC(=O)CCc2c[nH]c3ccccc23)ccc1Nc1cccnc1 | . | . | -6 | . | . | . | . | .
COc1ccc(NC(=O)NNC(=O)c2cc3occc3n2C)c(OC)c1 | 9 | 61* | 0 | 5 | -2 | 69 | 38* | 2
O=C(/C=C/c1ccccc1)n1cnnc1SC/C=C/c1ccccc1 | 1 | 41* | 1 | 0 | -2 | 6 | 27 | -5
Nc1[nH]c(C(=O)c2ccc(Cl)cc2)c(-c2ccc(Br)cc2)c1C(=O)NCc1ccc(Cl)cc1Cl | . | . | -3 | . | . | . | . | .
COc1cc(/C=N\Nc2nc3ccccc3o2)cc(OC)c1OC | 2 | 10 | 0 | 5 | -3 | -25 | . | .
COc1ccc(CNC(=O)c2ccc3c(c2)N(C)C(=O)CS3=O)cc1 (configuration not stated) | -7 | 47* | 0 | -2 | -2 | 4 | -15 | 5
Brc1ccc2nc(CSc3ncn[nH]3)cn2c1 | -5 | 66* | 6 | -2 | -1 | 27 | 30* | 3
COc1ccc(C2CC(=O)C(c3cccc(OC)c3)=CN2Cc2ccccc2)cc1 (configuration not stated) | . | . | -1 | . | . | . | . | .
COc1ccc(C2CC(c3ccccc3)=NN2C(=S)Nc2ccccc2)cc1 (configuration not stated) | -11 | -1 | -1 | 2 | -3 | 5 | . | .
Nn1c(Cc2cccc3ccccc23)n[nH]c1=S | 3 | 32* | 6 | -4 | 4 | 64 | -5 | 2
O=c1cccc(-c2ccc3ccccc3c2)o1 | . | . | 7 | -5 | . | . | . | .
Cc1c(CN2CCN(c3ncc(Cc4ccccc4)cn3)CC2)c(=O)n(-c2ccccc2)n1C | . | . | -2 | . | . | . | . | .
COc1ccc(-c2nc3ccccc3c(=O)n2NC(=S)N(C)C)cc1 | -10 | 36* | -4 | 4 | -1 | . | 33* | 2
Cn1c(=O)[nH]c(=O)c2c1nc(SCCN1CCCCC1)n2CCCc1ccccc1 | -5 | 55* | -1 | 2 | 3 | 6 | 7 | -1
CSc1ncccc1C(=O)NNc1cc(Cl)ccc1Cl | 12 | 33* | . | -23 | 4 | -23 | -1 | 0
CC(=O)Oc1cc2cccc(OC(C)=O)c(=O)c2c(OC(C)=O)c1OC(C)=O | -13 | 53* | . | 1 | -2 | 99* | 30* | -11
Cc1nc2ccccn2c1-c1csc(Nc2ccc(C(=O)O)cc2)n1 | 2 | 43* | 2 | 14 | -1 | 2 | 23 | 0
CC(=O)Nc1ccc(N/C=C/C(=O)C(C)(C)C)cc1 | 0 | 6 | -2 | -5 | -1 | -1 | . | .
CC(=O)N(c1ccc2oc(=O)sc2c1)S(=O)(=O)c1ccc(C(=O)O)cc1 | -3 | 46* | 1 | ? | -1 | . | 8 | -3
CCCCCCCCCCCCN1CCSCCS1(=O)=O | . | . | -5 | . | . | . | . | .
Cc1ccccc1NC(=O)NNC(=O)c1ccc2ccccc2c1O | 7 | 34* | 4 | 0 | 0 | -4 | 4 | 4
COc1ccccc1Cc1nnc(NC(=O)C2CCN(C(=O)c3ccco3)CC2)s1 | 43 | 42* | 0 | 0 | 0 | -2 | -25 | -2
CCNC(=S)NNc1nc(N2CCCCC2)nc(N2CCOCC2)n1 | 33 | 44* | -4 | 2 | -1 | 6 | 20 | -8
CC(C)n1cnc2cc(NCc3ccccn3)ccc21 | 8 | 1 | 1 | -2 | 0 | 74 | . | .
SMILES | JMJD2C inh | PfM18AAP inh-1 | SMARCA2 act | Exocytosis inh | beta cell repl | ALR inh | PfM18AAP inh-2 | CTSL1 confirm
COc1ccc(C2CC(c3ccc(Br)cc3)=NN2C(=S)Nc2ccccc2)cc1 (configuration not stated) | 0 | 42* | 1 | 4 | -2 | -6 | -20 | 9
CCOC(=O)/C(N=Nc1sc(C(=O)OCC)c(C)c1C(=O)OCC)=C(\C)O | -6 | 3 | . | . | 4 | 41 | . | .
O=C(CN1CCN(c2ccccc2F)CC1)c1ccc(O)c(O)c1 | 3 | 60* | -4 | 11 | -2 | 99* | 37* | 2
Nc1[nH]c(C(=O)c2ccccc2)c(-c2cc(F)ccc2Br)c1C(=O)NCCc1c[nH]c2ccccc12 | . | . | -1 | . | . | . | . | .
O=C(/C=C(\c1ccc(Cl)cc1)n1cncn1)c1ccc(Cl)cc1 | 4 | 73* | . | 1 | -4 | -8 | 15 | 5
CCOC(=O)c1c(N)sc(C(=O)Nc2ccccc2F)c1C | 7 | 37* | 6 | 6 | -5 | -3 | -34 | -1
O=C1NC[C@@H]2CCCN2C1=O | . | . | -2 | -9 | . | . | . | .
O=C(COC(=O)c1ccccc1O)Nc1cccc(S(=O)(=O)NC2=NCCCCC2)c1 | -7 | -3 | 1 | -3 | 1 | -14 | . | .
COC(=O)[C@H](C(C)C)N(Cc1cn(Cc2ccc(C)cc2)nn1)S(=O)(=O)c1ccccc1Br | . | . | -4 | . | . | . | . | .
O=C(CC1Sc2ccccc2NC1=O)Nc1cccc(C(=O)O)c1 (configuration not stated) | -9 | 41* | 1 | -8 | 4 | -2 | 25 | -4
COc1ccc(CN2C(=O)N3Cc4ccccc4C3CS2(=O)=O)cc1 (configuration not stated) | . | . | -1 | . | . | . | . | .
CC(C)[C@H](NS(=O)(=O)c1ccccc1)C(=O)OCC(=O)Nc1cccc(S(N)(=O)=O)c1 | 0 | . | -1 | -3 | 1 | 4 | . | .
CCOC(=O)CC[C@@H]1CC[C@]2(CCCN(C(=O)C3CCCCC3)C2)O1 | . | . | -3 | . | . | . | . | .
CCCOc1ccc(C(=O)NNC(=S)NC(=O)c2ccccc2)cc1 | -9 | -5 | -1 | -19 | -5 | 22 | . | .
CCc1nnc2n1N=C(c1ccc(-c3ccc(Cl)cc3Cl)o1)CS2 | . | -5 | . | . | . | . | . | .
CCCCn1c(O)c(/C=C2\C=Nc3ccccc32)c(=O)[nH]c1=O | 8 | 40* | -2 | 0 | 3 | 54 | 13 | 2
CCn1c(-c2cc(-c3ccccc3)sc2N)n[nH]c1=S | 16 | 41* | 3 | -1 | 1 | 99* | 8 | 4
CCOc1ccc(CN2CCCC(CO)(Cc3ccccc3F)C2)cc1 (configuration not stated) | 1 | -6 | -2 | -6 | -1 | -2 | . | .
Brc1ccc(-c2csc(NC3=NCCCCC3)n2)cc1 | -10 | 0 | 0 | 0 | -1 | -3 | . | .
CCCS(=O)(=O)NC(=O)C1(C)CCCN(C(=O)c2cccc3ccccc23)C1 (configuration not stated) | . | . | 5 | -5 | . | . | . | .
